# Measurements published in PubChem BioAssay (NCATS).
# “And” between values parts separate entries of the source, which are not always exact repeats. Identical values can stand only once. Inconclusive results are not listed. Where a call stands in place of a potency, no number is given. The source made the active and inactive calls. Unless noted, the call rests on the fitted dose curve; in most records, active means well fitted curve in the direction sought with a large enough effect; inconclusive means small, poorly fitted or top-dose-only effect, or another doubt; inactive means no such curve, though single readings can be large; an effect the other way counts as inactive or inconclusive.
# Legend:
# [1] = target: Thyroid hormone receptor beta (Homo sapiens) (UniProt P10828); assay: qHTS assay for small molecule agonists of thyroid hormone receptor beta signaling (AID 588545; calls by dose curve)
# Sequence of Thyroid hormone receptor beta (Homo sapiens) (P10828 whole entry, looked up): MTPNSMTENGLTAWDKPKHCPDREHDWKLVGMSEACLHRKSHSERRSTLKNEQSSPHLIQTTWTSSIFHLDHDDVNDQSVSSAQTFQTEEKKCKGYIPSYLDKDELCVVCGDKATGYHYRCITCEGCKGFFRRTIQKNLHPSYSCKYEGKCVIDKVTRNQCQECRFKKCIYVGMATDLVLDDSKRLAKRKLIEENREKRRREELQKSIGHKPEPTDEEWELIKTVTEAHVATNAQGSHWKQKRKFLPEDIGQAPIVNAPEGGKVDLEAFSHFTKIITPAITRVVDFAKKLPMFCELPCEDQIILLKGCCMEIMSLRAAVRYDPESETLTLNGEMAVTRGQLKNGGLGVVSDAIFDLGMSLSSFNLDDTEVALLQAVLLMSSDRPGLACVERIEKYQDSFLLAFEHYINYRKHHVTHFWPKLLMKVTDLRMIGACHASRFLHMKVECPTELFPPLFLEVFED
# Outline: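 TR-UAS-bla-GripTite HEK 293 cells in medium with 2% charcoal/dextran FBS, 0.1 mM NEAA and 1 mM sodium pyruvate were treated with titrated compounds for 18 hrs at 37 C. Beta-lactamase reporter was read with CCF4 dye (ex 405, em 460/530 nm); EC50 from Hill fits.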
# [2] = qHTS assay for small molecule antagonists of retinoid X receptor alpha signaling (AID 588546; active means well fitted inhibition curve with a large enough effect in the signal ratio, with a control signal flat, not every such curve was filed as active; the % refers to the signal ratio;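 further: cells stimulated with 9-cis-retinoic acid as agonist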); settings: HEK293T RXRa-UAS-bla, beta-lactamase ratio, antagonist mode; measured here: W530 green channel, cytotoxicity proxy
# Outline: (§1)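 Beta-lactamase reporter inhibition, read as CCF4 fluorescence ratio (ex 405, em 460/530 nm) after 2 h at RT. HEK293T UAS-bla cells, 2500/well, were stimulated with 9-cis-RA at 500 or 100 nM final alongside test compound for 18 h at 37 C.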
# [3] = target: Retinoic acid receptor RXR-alpha (Homo sapiens) (UniProt P19793); assay: as above; settings: HEK293T RXRa-UAS-bla, beta-lactamase ratio, antagonist mode
# Sequence of Retinoic acid receptor RXR-alpha (Homo sapiens) (P19793 whole entry, looked up): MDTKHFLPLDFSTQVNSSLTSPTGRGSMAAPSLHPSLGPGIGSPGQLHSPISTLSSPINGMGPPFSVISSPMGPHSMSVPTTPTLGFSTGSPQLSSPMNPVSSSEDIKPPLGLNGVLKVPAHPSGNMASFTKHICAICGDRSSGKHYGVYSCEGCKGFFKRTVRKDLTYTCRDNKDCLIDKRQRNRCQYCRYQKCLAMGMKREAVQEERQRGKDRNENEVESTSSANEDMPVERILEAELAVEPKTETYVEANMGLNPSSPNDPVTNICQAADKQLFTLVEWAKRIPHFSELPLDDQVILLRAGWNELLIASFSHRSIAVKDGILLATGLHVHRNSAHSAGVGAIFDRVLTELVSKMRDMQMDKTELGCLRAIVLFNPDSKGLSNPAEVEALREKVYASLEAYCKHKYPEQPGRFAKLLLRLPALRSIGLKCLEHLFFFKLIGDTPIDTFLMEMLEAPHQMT
# Outline: as §1
# [4] = target: Thyroid hormone receptor beta (Homo sapiens) (UniProt P10828); assay: qHTS assay for small molecule antagonists of thyroid hormone receptor beta signaling (AID 588547; active means well fitted inhibition curve with a large enough effect in the signal ratio, with a control signal flat, not every such curve was filed as active; the % refers to the signal ratio;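 further: cells stimulated with 0.4 nM T3 agonist during compound exposure; series mostly up to about 77 µM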); settings: TR-UAS-bla HEK293, beta-lactamase ratio, antagonist mode, 18 h
# Outline: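 TR-UAS-bla GripTite HEK293 cells in 2% charcoal/dextran FBS medium were preincubated 4 h at 37 C, given compound (0.59 nM to 92 uM) plus 0.4 nM T3 (final) for 18 h, then CCF4 for 2 h at RT; Hill fit gave IC50.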
# [5] = target: Voltage-gated inwardly rectifying potassium channel KCNH2 (Homo sapiens) (UniProt Q12809); assay: qHTS Assay for Small Molecule Inhibitors of the Human hERG Channel Activity (AID 588834);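 further: top concentration of the series differs between compounds; lower thallium flux fluorescence means stronger hERG block; nearly all actives have a fitted effect of over 50% in size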
# Sequence of Voltage-gated inwardly rectifying potassium channel KCNH2 (Homo sapiens) (Q12809 whole entry, looked up): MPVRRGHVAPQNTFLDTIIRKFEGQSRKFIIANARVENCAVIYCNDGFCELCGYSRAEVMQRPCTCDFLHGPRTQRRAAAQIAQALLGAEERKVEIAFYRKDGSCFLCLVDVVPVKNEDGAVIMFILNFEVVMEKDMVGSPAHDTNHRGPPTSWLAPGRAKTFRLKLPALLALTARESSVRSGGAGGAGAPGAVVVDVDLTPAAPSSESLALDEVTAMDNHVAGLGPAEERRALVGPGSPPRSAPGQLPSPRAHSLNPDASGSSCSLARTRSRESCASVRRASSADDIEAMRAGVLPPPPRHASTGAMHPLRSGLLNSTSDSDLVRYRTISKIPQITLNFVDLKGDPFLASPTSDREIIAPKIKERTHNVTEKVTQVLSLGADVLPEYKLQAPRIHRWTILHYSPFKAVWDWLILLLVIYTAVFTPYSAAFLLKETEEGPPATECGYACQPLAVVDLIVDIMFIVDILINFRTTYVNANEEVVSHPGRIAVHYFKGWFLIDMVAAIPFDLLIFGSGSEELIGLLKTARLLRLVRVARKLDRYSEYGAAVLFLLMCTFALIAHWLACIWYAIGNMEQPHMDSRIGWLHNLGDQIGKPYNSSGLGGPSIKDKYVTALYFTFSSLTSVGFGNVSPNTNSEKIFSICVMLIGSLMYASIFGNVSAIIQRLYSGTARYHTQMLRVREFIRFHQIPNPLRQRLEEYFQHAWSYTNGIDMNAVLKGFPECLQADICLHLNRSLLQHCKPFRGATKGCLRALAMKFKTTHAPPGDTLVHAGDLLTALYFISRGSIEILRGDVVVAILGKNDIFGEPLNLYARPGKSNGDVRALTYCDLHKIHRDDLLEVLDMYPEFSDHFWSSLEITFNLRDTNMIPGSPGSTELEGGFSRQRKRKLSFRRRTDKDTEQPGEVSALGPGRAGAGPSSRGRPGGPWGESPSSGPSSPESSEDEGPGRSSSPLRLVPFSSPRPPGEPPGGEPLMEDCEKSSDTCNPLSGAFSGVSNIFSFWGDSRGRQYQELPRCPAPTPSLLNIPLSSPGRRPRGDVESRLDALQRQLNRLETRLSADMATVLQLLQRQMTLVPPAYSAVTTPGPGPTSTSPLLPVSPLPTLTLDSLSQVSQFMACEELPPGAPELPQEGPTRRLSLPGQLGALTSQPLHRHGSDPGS
# Outline: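 Kinetic FDSS fluorescence; U2OS + hERG BacMam (~100 virus particles/cell); FluxOR Tl+ flux; ~10 min cpd; AC50 (Hill).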
# [6] = qHTS assay for small molecule agonists of the antioxidant response element (ARE) signaling pathway (AID 651741; active means well fitted activation curve with a large enough effect in the signal ratio; the % refers to the signal ratio)
# Outline: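 Compounds in DMSO are pinned onto HepG2 ARE-bla cells (2,000/well) that were preincubated 5 h; plates stay 16 h at 37 C, then beta-lactamase activity is detected with LiveBLAzer B/G substrate by fluorescence.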
# [7] = qHTS assay for small molecule activators of the p53 signaling pathway (AID 651743; active means well fitted activation curve with a large enough effect in the signal ratio, not every such curve was filed as active; the % refers to the signal ratio; further: series mostly up to about 92 µM); settings: HCT-116 p53RE-bla, beta-lactamase FRET ratio, 16 h; activation: stronger effect = higher value
# Outline: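 Cell-based beta-lactamase reporter (p53 response elements, HCT-116 background). After a 5-hour preincubation, cells received compound for 16 hours at 37 C; substrate development ran 2 hours at room temperature.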
# [8] = qHTS assay for small molecule activators of the nuclear factor-kappa B (NF-kB) signaling pathway (AID 651749; active means well fitted activation curve with a large enough effect in the signal ratio; the % refers to the signal ratio; further: series mostly up to about 77 µM); settings: NF-kB-bla ME-180 cells, beta-lactamase FRET ratio, 16 h; stronger effect = higher value
# Outline: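 Screening used 2,000 ME-180 reporter cells per well exposed to pinned compound (23 nL) or DMSO; after 16 hr at 37C, beta-lactamase expression under NF-kB control was assessed through FRET.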
# [9] = qHTS assay for small molecule disruptors of the mitochondrial membrane potential - 1 hr assay (AID 651754; calls by dose curve; further: nearly all actives have a fitted effect of over 35% in size)
# Outline: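 HepG2 cells, attached overnight, were exposed to compound for 1 hr at 37C, then stained 30 min with a potentiometric dye. Ratio of red aggregate (590nm) to green monomer (535nm) fluorescence reports membrane potential; collapse shifts signal toward green.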
# [10] = qHTS assay for small molecule disruptors of the mitochondrial membrane potential - 5 hr assay (AID 651755; calls by dose curve; further: nearly all actives have a fitted effect of over 40% in size)
# Outline: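 HepG2 cells, attached overnight at 37C, were exposed to compound or DMSO for 5 hr at 37C, 5% CO2. Mito-MPS dye was then added for 30 min, and fluorescence read at 490/535 nm (monomers) and 540/590 nm (aggregates).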
# [11] = target: Tumor necrosis factor (Homo sapiens) (UniProt P01375); assay: qHTS assay to identify small molecules that stimulate Tumor Necrosis Factor-alpha (TNF-alpha) secretion (AID 651757; active means well fitted curve in the direction sought with a large enough effect in the signal ratio; the % refers to the signal ratio)
# Sequence of Tumor necrosis factor (Homo sapiens) (P01375 whole entry, looked up): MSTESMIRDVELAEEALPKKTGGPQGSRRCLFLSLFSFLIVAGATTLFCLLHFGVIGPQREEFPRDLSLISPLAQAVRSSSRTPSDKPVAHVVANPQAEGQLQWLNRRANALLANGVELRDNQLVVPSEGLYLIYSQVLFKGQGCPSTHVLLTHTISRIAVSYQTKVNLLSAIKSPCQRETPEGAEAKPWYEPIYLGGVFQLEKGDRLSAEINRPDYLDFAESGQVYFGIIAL
# Outline: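 THP-1 cells (3000/well) exposed to compounds 17 hrs at 37 C. Secreted TNF-alpha detected by HTRF with cryptate- and XL665-labeled anti-TNF-alpha antibodies after 3 hr at room temperature.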
# [12] = qHTS assay for environmental chemicals that activate the Aryl hydrocarbon Receptor (AhR) signaling pathway (AID 651777); settings: 1A2-DRE human hepatoma cells, luciferase, 24 h; activation: stronger effect = higher value; further: nearly all actives have a fitted effect of over 15% in size
# Outline: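 Luminescence read-out: One-Glo added for 30 min at RT after 24 hr compound treatment (37 C, 5% CO2) of human hepatoma cells expressing a DRE/CYP1A2 promoter–luciferase reporter; increased signal indicates AhR activation.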
# [13] = target: Peroxisome proliferator-activated receptor alpha (Homo sapiens) (UniProt Q07869); assay: qHTS assay for small molecule agonists of the peroxisome proliferator-activated receptor alpha (PPARalpha) signaling pathway (AID 651778); settings: PathHunter PPARalpha complementation, chemiluminescence, 6 h; max response: stronger effect = higher value
# Sequence of Peroxisome proliferator-activated receptor alpha (Homo sapiens) (Q07869 whole entry, looked up): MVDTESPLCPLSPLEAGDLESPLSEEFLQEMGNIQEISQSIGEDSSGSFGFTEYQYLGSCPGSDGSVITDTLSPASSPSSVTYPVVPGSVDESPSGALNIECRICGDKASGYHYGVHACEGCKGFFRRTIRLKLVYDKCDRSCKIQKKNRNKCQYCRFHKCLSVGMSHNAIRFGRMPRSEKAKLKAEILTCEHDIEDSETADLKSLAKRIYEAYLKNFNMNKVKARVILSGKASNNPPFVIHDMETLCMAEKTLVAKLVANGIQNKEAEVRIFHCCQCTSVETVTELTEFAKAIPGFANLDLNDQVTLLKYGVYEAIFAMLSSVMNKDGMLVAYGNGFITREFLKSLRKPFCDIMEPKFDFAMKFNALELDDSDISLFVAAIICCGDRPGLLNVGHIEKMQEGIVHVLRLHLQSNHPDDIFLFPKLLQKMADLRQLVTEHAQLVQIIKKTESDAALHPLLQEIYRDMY
# Outline: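 Cells plated at 2,000/well and held overnight at 37 C, 5% CO2, then compound added by pin tool for 6 hr; after PathHunter detection reagent and 60 min at room temperature, chemiluminescence from enzyme complementation was read.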
# [14] = target: Nuclear receptor ROR-gamma (Homo sapiens) (UniProt P51449); assay: qHTS assay for small molecule antagonists of the retinoid-related orphan receptor gamma (ROR-gamma) signaling pathway (AID 651802);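 further: luciferase reporter luminescence driven by ROR response element; series mostly up to about 92 µM; nearly all actives have a fitted effect of over 60% in size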
# Sequence of Nuclear receptor ROR-gamma (Homo sapiens) (P51449 whole entry, looked up): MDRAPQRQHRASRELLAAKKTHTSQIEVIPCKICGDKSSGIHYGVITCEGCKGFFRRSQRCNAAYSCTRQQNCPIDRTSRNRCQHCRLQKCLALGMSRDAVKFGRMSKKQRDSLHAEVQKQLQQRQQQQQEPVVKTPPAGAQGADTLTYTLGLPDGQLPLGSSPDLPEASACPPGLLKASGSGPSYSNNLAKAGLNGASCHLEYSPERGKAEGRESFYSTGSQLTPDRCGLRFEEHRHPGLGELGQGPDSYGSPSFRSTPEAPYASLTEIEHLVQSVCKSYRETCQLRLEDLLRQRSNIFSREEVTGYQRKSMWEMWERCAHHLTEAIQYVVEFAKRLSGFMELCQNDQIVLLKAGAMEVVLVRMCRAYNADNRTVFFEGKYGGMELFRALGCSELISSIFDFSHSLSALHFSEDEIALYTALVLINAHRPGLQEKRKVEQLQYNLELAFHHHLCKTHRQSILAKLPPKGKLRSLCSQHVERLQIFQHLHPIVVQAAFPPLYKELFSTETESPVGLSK
# Outline: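 CHO cells with TET-inducible ROR-gamma and RORE-luciferase reporter, dosed then doxycycline-induced. After 16 h at 37C, One-Glo luminescence read; decreased signal indicates antagonism.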
# [15] = qHTS assay for small molecule agonists of the antioxidant response element (ARE) signaling pathway measured by Nrf2-dependant transcriptional activity (AID 720636; active means well fitted curve in the direction sought with a large enough effect in the repeat runs; an effect the other way counts as inactive or inconclusive;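 further: HepG2 cells with an ARE-driven luciferase reporter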)
# Outline: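 HepG2 ARE-luc reporter line, 1% dialyzed FBS; 6 hr attachment at 37 C, compound pinned in, 16 hr at 37 C/5% CO2; ONE-Glo, 30 min RT, luminescence read.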
# [16] = qHTS assay for small molecule antagonists of the retinoid-related orphan receptor gamma (ROR-gamma) signaling pathway - cell viability counter screen (AID 720652; active means well fitted curve in the direction sought with a large enough effect in the repeat runs; an effect the other way counts as inactive or inconclusive;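 further: series mostly up to about 92 µM; compound exposure lasted 16 hr before ATP read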)
# Outline: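 CHO cells carrying TET-inducible ROR and RORE-luciferase reporter, plated 5 hr, then dosed with compound plus doxycycline. After 16 hr at 37 C, viability read as intracellular ATP by CellTiter-Glo luminescence.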
# [17] = qHTS assay for small molecule agonists of the antioxidant response element (ARE) signaling pathway measured by Nrf2-dependant transcriptional activity - cell viability counter screen (AID 720653; active means well fitted curve in the direction sought with a large enough effect in the repeat runs; an effect the other way counts as inactive or inconclusive); settings: ARE-bla HepG2 viability, CellTiter-Glo ATP luminescence, 16 h; max response: stronger effect = lower value
# Outline: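 ARE-bla HepG2 cells (2,000/well) rested 5 hrs at 37C/5% CO2, then exposed to compounds in DMSO for 16 hrs. Viability was read in the same wells as intracellular ATP by luminescence, 30 min at room temperature after reagent addition.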
# [18] = qHTS assay for cell viability of HEK293 cells (AID 743288); settings: ATP luminescence (CellTiter-Glo), 18 h; max response: stronger effect = lower value; further: nearly all actives have a fitted effect of over 50% in size
# Outline: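 Total intracellular ATP, measured with a luciferase-coupled reagent, indicates the number of viable HEK293 cells. Exposure to test chemicals lasts 18 h at 37 C in 1,536-well format at 2,000 cells/well.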
# [19] = qHTS assay for cell viability of the p53RE-bla HCT-116 cell line (AID 743292); further: nearly all actives have a fitted effect of over 55% in size
# Outline: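 Luminescent ATP quantitation (CellTiter-Glo) served as the viability read-out; reagent was added after 16 h compound exposure at 37 C and read after 30 min at room temperature. Cells: p53RE-bla HCT-116, 4,000 per well.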
# [20] = NCATS anti-infectives library activity on HEK293 viability as a counter-qHTS vs the C. elegans viability qHTS (AID 1745854);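 further: HEK293 cells exposed to compounds for 24 hr before the viability read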
# Outline: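 HEK293 cells (1,500/well) exposed 24 hr at 37C to 1:5 titrations, up to 41.7 uM final; counter-screen to a C. elegans viability qHTS. Viability by CellTiter-Glo luminescence after 10 min at room temperature; digitonin as control.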
# [21] = target: Nuclear receptor subfamily 1 group I member 2 (Rattus norvegicus) (UniProt Q9R1A7); assay: qHTS assay for small molecule activators of the rat pregnane X receptor (rPXR) signaling pathway (AID 651751; call rule not given here); settings: rPXR reporter cells, luciferase (One-Glo), 24 h
# Sequence of Nuclear receptor subfamily 1 group I member 2 (Rattus norvegicus) (Q9R1A7 whole entry, looked up): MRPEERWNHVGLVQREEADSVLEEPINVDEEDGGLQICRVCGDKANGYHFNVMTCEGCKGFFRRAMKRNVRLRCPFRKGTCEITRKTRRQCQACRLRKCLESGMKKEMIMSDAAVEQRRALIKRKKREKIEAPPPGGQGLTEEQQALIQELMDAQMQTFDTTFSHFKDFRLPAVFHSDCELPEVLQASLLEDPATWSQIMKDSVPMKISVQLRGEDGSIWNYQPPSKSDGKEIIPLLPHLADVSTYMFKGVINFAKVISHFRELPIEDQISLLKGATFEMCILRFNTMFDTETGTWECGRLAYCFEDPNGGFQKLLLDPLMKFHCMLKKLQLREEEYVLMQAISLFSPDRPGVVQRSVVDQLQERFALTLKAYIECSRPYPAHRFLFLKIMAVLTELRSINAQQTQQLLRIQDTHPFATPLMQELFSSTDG
# [22] = qHTS assay for small molecule activators of the human pregnane X receptor (PXR) signaling pathway (AID 720659; call rule not given here)
compound,measurement,setting,value
CC12CCC(CC1=O)C2(C)C (configuration not stated),outcome,[1],inactive
same,max response,[2],-5.66% and -6.43%
same,max response,[3],4.29% (inactive) and -7.42% (inactive)
same,activity change % (negative = inhibition),[4],8% (inactive) and 6.78% (inactive)
same,Potency,[5],inactive
same,Potency,[6],inactive
same,activation,[7],-2.06% (inactive) and 2.14% (inactive)
same,activation,[8],-0.0521% (inactive) and -0.265% (inactive)
same,Potency,[9],inactive
same,Potency,[10],inactive
same,outcome,[11],inactive
same,activation,[12],-0.66% (inactive) and 0.506% (inactive)
same,max response,[13],-4.19% (inactive) and 0.373% (inactive)
same,Potency,[14],inactive
same,Potency,[15],inactive
same,Potency,[16],inactive
same,max response,[17],-1.85% (inactive) and 2.1% (inactive)
same,max response,[18],-2.81% (inactive) and -7.37% (inactive)
same,Potency,[19],inactive
same,Potency,[20],inactive
same,max response,[21],4.6% (inactive) and -1.11% (inactive)
same,outcome,[22],inactive
